This note sets out measurements from PubChem BioAssay (EPA / NIEHS).

More than one record can exist for a structure, and the calls need not agree. Active and inactive are the calls of the source. How the source made its calls: active means hit-call score of the fitted dose curve at least 0.9, where 1 is the maximum; inactive means score below 0.9.

Assay [1] is described as follows: ATG_GLI_CIS: Attagene CIS-FACTORIAL HepG2 Assay for human Zinc Finger Protein GLI1 (AID 2282945). Particulars: HepG2, Attagene cis-factorial reporter mRNA, GLI element; actives raise or lower the signal. In short, it runs like this:
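Transiently transfected HepG2 cells report endogenous transcription factor activity via cis-element-driven reporter units. After 24 h compound exposure, reporter mRNA was measured by RT-PCR with capillary electrophoresis; bidirectional fitting against DMSO baseline.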

A short description of assay [2]: ATG_GRE_CIS: Attagene CIS-FACTORIAL HepG2 Assay for human Glucocorticoid Response Elements (GRE) (AID 2282947). Particulars: HepG2 GRE cis-reporter, Attagene multiplex mRNA; actives raise or lower the signal. The gist of the method: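 Read-out: fluorescent reporter-transcript fragments separated by capillary electrophoresis after RT-PCR. Transiently transfected HepG2 cells carrying cis-element-driven reporter units were dosed for 24 h; gain or loss of signal fitted against DMSO control.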

Assay [3] can be described thus: ATG_ISRE_CIS: Attagene CIS-FACTORIAL HepG2 Assay for human Interferon Regulatory Factor 1 (IRF1) binding to an Interferon-Stimulated Response Element (ISRE) (AID 2282948). Particulars: HepG2 ISRE cis-reporter (Attagene), mRNA transcription readout; actives raise or lower the signal. The gist of the method: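 Multiplexed mRNA reporter readout in human liver HepG2 cells: cis-element-driven reporters transfected, compound added for 24 h, transcripts amplified, fluorescently labelled and sized by capillary electrophoresis; curve fitting bidirectional against DMSO.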

Assay [4] is described as follows: ATG_M_32_CIS: Attagene CIS-FACTORIAL HepG2 Assay for M32 Transcription Factor (Internal Marker) (AID 2282949).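 Further: background control marker of the multiplexed CIS panel rather than a real target.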 Conditions: HepG2 Attagene cis-factorial M32 reporter, mRNA; actives raise or lower the signal. The gist of the method:
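Using DMSO as baseline, bidirectional curve fits were applied to reporter mRNA signals. These came from transiently transfected HepG2 cells exposed for 24 h, with RNA analysed by RT-PCR, FAM primer extension, HpaI digestion and CE.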

Assay [5] in a line: ATG_M_06_CIS: Attagene CIS-FACTORIAL HepG2 Assay for M06 Transcription Factor (Internal Marker) (AID 2282950). Conditions: HepG2 Attagene CIS-FACTORIAL M06 internal marker reporter; actives raise or lower the signal. The gist of the method: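 Terse: HepG2, transient MRTU transfection (FuGene 6), 24 h dosing; total RNA, oligo(dT) RT, PCR, FAM label, HpaI cut, capillary electrophoresis; bidirectional fit vs DMSO baseline; background-control endpoint.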

The target in assay [6] is Hypoxia-inducible factor 1-alpha (Homo sapiens) (UniProt Q16665). Briefly: ATG_HIF1a_CIS: Attagene CIS-FACTORIAL HepG2 Assay for human Hypoxia Inducible Factor 1 (HIF1A) (AID 2282951). Conditions: HepG2 Attagene cis-factorial HIF1a reporter transcription; actives raise or lower the signal. In short, it runs like this:
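After 24 h chemical exposure of reporter-transfected HepG2 cells, reporter cDNA was PCR-amplified, labelled by 6-FAM primer extension (2 min 95 C, 20 s 68 C, 10 min 72 C), HpaI-cut (2 h, 37 C) and analysed by CE.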

In assay [7] the target is Hepatocyte nuclear factor 6 (Homo sapiens) (UniProt Q9UBC0). Briefly: ATG_HNF6_CIS: Attagene CIS-FACTORIAL HepG2 Assay for human Hepatocyte Nuclear Factor 6 (HNF6) (AID 2282952). Particulars: HepG2 Attagene cis-factorial HNF6 reporter transcription; actives raise or lower the signal. The gist of the method: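 Endogenous transcription factor activity in human HepG2 liver cells was captured through cis-regulated reporter constructs. After 24 h treatment, reporter mRNA was measured by RT-PCR with capillary electrophoresis, and activity was fitted in both directions relative to DMSO.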

In assay [8] the target is Heat shock factor protein 1 (Homo sapiens) (UniProt Q00613). Put plainly: ATG_HSE_CIS: Attagene CIS-FACTORIAL HepG2 Assay for human Heat Shock Transcription Factor 1 (HSE) (AID 2282953). Conditions: HepG2 HSE cis-reporter, Attagene RNA transcription; actives raise or lower the signal. In short, it runs like this: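 Read-out: fluorescence of reporter-specific RT-PCR fragments separated by capillary electrophoresis. HepG2 carrying transfected cis-element reporter units; 24 h dosing; activity fitted in both directions relative to DMSO baseline.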

Assay [9] in a line: ATG_MRE_CIS: Attagene CIS-FACTORIAL HepG2 Assay for human Metal Responsive Element (MRE) (AID 2282954). Conditions: HepG2 MRE cis-reporter transcription, Attagene multiplex; actives raise or lower the signal. In short, it runs like this: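 RT-PCR/capillary electrophoresis readout of reporter mRNA, 24 h post-dosing, in HepG2 cells transfected with multiplexed cis-regulated reporter constructs. Gain or loss of signal fitted bidirectionally against DMSO baseline.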

Assay [10] in a line: ATG_PBREM_CIS: Attagene CIS-FACTORIAL HepG2 Assay for human Phenobarbital-responsive Enhancer Module (PBREM) (AID 2282955). Particulars: HepG2 PBREM cis-reporter, Attagene multiplexed transcription; actives raise or lower the signal. In short, it runs like this: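 Measures endogenous factor action on a phenobarbital-responsive enhancer module. HepG2 transiently carrying cis reporters, 24 h treatment, mRNA read-out by RT-PCR plus capillary electrophoresis.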

Assay [11] has as its target Paired box protein Pax-6 (Homo sapiens) (UniProt P26367). Put plainly: ATG_Pax6_CIS: Attagene CIS-FACTORIAL HepG2 Assay for human Paired Box 6 (PAX6) (AID 2282956). Particulars: HepG2 CIS-FACTORIAL PAX6 reporter transcription, RNA readout; actives raise or lower the signal. In short, it runs like this: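 Fluorescent RT-PCR products separated by capillary electrophoresis report PAX6-linked promoter mRNA in HepG2 cells 24 h post-dose. Curves fitted bidirectionally, DMSO as negative control.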

A short description of assay [12]: ATG_PXRE_CIS: Attagene CIS-FACTORIAL HepG2 Assay for human Pregnane X Receptor Element (PXRE) (AID 2282957). Conditions: HepG2 Attagene CIS-FACTORIAL PXRE reporter, mRNA; actives raise or lower the signal. The gist of the method: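 Endogenous transcription factor activity in HepG2 was gauged through induction of reporter mRNA driven by a cis-regulating promoter element, sampled 24 h post-treatment. Activity was fitted in both directions against DMSO negative control.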

A short description of assay [13]: ATG_PPRE_CIS: Attagene CIS-FACTORIAL HepG2 Assay for human Peroxisome Proliferator-activated Response Element (PPRE) (AID 2282958). Conditions: HepG2 PPRE cis-element reporter, Attagene transcription factor profiling; actives raise or lower the signal. The gist of the method: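 PPRE activity in HepG2: transient cis-reporter transfection, 24 h compound incubation, reporter mRNA by RT-PCR and CE fluorescence; gain/loss fitted against DMSO.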

Assay [14] can be described thus: ATG_RORE_CIS: Attagene CIS-FACTORIAL HepG2 Assay for human RAR-related Orphan Receptor Element (RORE) (AID 2282959). Particulars: HepG2 Attagene cis-factorial RORE reporter, mRNA; actives raise or lower the signal. In short, it runs like this: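 A 24-hour exposure of transfected HepG2 hepatoma cells precedes RNA isolation and reporter RT-PCR. Labeled products are digested with HpaI and resolved by capillary electrophoresis, with gain or loss of signal scored relative to DMSO.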

Assay [15] is described as follows: ATG_Sox_CIS: Attagene CIS-FACTORIAL HepG2 Assay for human SRY-box transcription factor (SOX) (AID 2282960). Conditions: HepG2 Attagene cis-factorial SOX reporter, mRNA; actives raise or lower the signal. The gist of the method: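 HepG2, cis reporter units, 24 h exposure. Reporter mRNA: RT-PCR → FAM labelling → HpaI → CE fluorescence. Bidirectional fit vs DMSO.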

Assay [16] concerns the target Transcription factor Sp1 (Homo sapiens) (UniProt P08047). Put plainly: ATG_Sp1_CIS: Attagene CIS-FACTORIAL HepG2 Assay for human Specificity Protein 1 (Sp1) (AID 2282961). Conditions: HepG2 Sp1 cis-reporter transcription, actives raise or lower the signal. The gist of the method:
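Liver-derived HepG2 cells, cis-element reporter library, 24 h treatment; RNA isolated, cDNA amplified with reporter-specific primers, FAM-labeled fragments sized on capillary analyzer. DMSO baseline, bidirectional curve fit.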

Assay [17] is described as follows: ATG_SREBP_CIS: Attagene CIS-FACTORIAL HepG2 Assay for human Sterol Regulatory Element Binding (SREBP) (AID 2282962). Particulars: HepG2 Attagene cis-factorial SREBP reporter, mRNA; actives raise or lower the signal. In short, it runs like this:
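Endogenous factor activity is measured in HepG2 through multiplexed reporter units under cis-element control. Following a 24 h incubation, reporter transcripts are reverse-transcribed, PCR-amplified and sized by capillary electrophoresis; activity is fitted in both directions relative to DMSO.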

Assay [18] addresses Signal transducer and activator of transcription 3 (Homo sapiens) (UniProt P40763). Put plainly: ATG_STAT3_CIS: Attagene CIS-FACTORIAL HepG2 Assay for human Signal Transducer and Activator of Transcription 3 (STAT3) (AID 2282963). Particulars: HepG2, Attagene cis-factorial STAT3 reporter transcription; actives raise or lower the signal. In short, it runs like this: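 Readout: fluorescent reporter mRNA fragments resolved by capillary electrophoresis. Setup: HepG2 transfected with MRTUs reporting endogenous transcription-factor activity, dosed 24 h. Gain or loss of signal fitted bidirectionally against DMSO control.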

A short description of assay [19]: ATG_TA_CIS: Attagene CIS-FACTORIAL HepG2 Assay for human TA Basal Promoter (AID 2282964). Particulars: HepG2 Attagene CIS-factorial TA basal promoter reporter; actives raise or lower the signal. The gist of the method: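 Transfected HepG2, 24 h compound exposure; RNA → RT-PCR → FAM primer extension → HpaI cut → CE fluorescence. Gain/loss-of-signal fitted against DMSO negative control. Background-control readout.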

Assay [20] has as its target Bile acid receptor (Homo sapiens) (UniProt Q96RI1). Put plainly: ATG_IR1_CIS: Attagene CIS-FACTORIAL HepG2 Assay for human Nuclear Receptor Subfamily 1 Group H Member 4 (NR1H4), IR1 submotif (AID 2282946). Conditions: IR1 reporter transcription, actives raise or lower the signal. The gist of the method:
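Fluorescence of capillary-separated, HpaI-digested RT-PCR reporter products gave IR1-element mRNA induction in HepG2 cells 24 h after dosing. Endogenous transcription factors drove the cis-regulated reporters; activity was fitted bidirectionally against DMSO.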

Chain of Paired box protein Pax-6 (Homo sapiens) (P26367 whole entry, looked up): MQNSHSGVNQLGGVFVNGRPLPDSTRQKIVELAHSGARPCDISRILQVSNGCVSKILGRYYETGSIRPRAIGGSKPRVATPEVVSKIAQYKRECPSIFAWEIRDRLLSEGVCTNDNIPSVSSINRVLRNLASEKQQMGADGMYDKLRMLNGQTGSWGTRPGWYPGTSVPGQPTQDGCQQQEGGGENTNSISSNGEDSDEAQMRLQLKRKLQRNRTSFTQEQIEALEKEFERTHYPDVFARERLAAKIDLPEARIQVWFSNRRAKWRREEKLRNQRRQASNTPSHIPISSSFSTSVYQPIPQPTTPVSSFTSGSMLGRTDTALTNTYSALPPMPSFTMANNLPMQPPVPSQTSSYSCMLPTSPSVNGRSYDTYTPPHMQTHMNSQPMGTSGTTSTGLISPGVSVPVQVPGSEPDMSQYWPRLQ
Chain of Transcription factor Sp1 (Homo sapiens) (P08047 whole entry, looked up, the tested form may be a part): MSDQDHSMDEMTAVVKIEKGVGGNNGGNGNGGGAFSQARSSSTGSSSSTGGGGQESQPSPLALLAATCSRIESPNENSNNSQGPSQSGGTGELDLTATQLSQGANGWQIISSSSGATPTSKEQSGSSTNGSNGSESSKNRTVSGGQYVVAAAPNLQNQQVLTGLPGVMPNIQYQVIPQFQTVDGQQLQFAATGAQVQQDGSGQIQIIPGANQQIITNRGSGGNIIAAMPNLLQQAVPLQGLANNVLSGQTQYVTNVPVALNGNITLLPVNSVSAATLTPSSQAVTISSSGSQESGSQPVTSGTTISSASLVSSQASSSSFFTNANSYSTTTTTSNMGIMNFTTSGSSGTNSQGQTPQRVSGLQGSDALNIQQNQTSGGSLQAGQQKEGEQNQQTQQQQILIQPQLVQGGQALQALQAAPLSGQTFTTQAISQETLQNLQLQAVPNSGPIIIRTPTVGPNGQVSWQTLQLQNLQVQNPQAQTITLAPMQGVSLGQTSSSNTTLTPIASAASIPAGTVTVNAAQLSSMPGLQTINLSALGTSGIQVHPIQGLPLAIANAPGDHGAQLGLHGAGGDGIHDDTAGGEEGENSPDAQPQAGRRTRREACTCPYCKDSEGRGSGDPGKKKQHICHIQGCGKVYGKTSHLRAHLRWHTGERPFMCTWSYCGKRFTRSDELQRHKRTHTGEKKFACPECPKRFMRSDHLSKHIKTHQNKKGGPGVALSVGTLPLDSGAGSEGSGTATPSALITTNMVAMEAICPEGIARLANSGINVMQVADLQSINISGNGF
Chain of Bile acid receptor (Homo sapiens) (Q96RI1 whole entry, looked up): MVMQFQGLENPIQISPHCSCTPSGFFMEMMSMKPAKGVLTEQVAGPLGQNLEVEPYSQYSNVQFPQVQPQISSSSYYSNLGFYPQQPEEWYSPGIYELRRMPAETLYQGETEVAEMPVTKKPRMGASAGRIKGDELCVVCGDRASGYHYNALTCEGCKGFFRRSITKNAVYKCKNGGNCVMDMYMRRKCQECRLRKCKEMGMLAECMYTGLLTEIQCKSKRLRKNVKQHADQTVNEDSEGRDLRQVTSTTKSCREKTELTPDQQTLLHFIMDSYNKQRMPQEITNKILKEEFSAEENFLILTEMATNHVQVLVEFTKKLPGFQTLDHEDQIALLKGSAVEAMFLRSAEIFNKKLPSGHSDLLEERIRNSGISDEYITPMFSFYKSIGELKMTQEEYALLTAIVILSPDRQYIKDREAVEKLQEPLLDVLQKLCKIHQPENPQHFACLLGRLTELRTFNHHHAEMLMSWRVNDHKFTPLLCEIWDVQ
Chain of Hepatocyte nuclear factor 6 (Homo sapiens) (Q9UBC0 whole entry, looked up): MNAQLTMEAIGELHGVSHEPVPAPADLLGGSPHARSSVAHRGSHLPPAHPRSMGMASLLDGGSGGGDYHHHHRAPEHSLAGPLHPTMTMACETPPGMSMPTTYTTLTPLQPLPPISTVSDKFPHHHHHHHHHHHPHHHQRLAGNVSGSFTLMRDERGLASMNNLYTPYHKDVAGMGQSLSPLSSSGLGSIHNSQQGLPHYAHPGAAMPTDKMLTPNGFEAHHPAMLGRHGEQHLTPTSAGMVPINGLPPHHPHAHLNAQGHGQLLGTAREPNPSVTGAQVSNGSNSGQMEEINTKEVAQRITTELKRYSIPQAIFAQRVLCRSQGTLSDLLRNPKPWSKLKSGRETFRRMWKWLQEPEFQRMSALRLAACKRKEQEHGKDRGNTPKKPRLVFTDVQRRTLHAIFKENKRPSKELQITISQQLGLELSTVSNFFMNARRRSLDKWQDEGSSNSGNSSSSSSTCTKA
Chain of Heat shock factor protein 1 (Homo sapiens) (Q00613 whole entry, looked up, the tested form may be a part): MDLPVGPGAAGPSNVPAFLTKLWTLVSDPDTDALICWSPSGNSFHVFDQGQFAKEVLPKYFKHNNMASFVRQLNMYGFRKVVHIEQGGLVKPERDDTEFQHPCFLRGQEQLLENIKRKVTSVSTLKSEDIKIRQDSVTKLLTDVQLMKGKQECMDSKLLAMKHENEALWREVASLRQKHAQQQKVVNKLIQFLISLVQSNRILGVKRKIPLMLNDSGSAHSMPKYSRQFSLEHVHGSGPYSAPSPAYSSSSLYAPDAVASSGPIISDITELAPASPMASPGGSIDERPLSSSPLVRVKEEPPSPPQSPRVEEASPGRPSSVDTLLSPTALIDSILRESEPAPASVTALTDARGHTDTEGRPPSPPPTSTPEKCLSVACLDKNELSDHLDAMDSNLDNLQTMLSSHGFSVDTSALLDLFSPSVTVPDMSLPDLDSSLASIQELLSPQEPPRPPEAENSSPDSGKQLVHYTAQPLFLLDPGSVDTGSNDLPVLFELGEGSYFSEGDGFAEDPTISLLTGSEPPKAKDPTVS
Chain of Hypoxia-inducible factor 1-alpha (Homo sapiens) (Q16665 whole entry, looked up): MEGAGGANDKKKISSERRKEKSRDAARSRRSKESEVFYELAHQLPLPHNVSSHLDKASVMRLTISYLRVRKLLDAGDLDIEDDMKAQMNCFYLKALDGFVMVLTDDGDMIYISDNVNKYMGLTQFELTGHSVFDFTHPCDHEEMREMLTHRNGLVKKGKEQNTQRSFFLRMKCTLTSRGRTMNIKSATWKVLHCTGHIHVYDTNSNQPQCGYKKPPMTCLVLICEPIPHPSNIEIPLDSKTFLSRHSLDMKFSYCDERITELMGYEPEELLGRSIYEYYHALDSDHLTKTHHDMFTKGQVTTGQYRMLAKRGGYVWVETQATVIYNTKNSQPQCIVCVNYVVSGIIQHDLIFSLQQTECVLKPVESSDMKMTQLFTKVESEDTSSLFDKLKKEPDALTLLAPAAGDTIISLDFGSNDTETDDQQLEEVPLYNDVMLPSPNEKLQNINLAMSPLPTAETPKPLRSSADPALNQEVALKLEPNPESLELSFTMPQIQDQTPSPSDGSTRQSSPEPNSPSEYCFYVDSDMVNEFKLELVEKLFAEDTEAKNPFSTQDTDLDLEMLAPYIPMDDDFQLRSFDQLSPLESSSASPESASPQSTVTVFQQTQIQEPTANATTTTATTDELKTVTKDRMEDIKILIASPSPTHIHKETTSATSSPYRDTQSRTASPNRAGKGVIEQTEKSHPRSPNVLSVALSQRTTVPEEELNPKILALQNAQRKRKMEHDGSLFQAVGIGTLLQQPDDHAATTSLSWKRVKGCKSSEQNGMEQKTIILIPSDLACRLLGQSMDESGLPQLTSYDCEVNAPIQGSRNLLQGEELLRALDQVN
Chain of Signal transducer and activator of transcription 3 (Homo sapiens) (P40763 whole entry, looked up, the tested form may be a part): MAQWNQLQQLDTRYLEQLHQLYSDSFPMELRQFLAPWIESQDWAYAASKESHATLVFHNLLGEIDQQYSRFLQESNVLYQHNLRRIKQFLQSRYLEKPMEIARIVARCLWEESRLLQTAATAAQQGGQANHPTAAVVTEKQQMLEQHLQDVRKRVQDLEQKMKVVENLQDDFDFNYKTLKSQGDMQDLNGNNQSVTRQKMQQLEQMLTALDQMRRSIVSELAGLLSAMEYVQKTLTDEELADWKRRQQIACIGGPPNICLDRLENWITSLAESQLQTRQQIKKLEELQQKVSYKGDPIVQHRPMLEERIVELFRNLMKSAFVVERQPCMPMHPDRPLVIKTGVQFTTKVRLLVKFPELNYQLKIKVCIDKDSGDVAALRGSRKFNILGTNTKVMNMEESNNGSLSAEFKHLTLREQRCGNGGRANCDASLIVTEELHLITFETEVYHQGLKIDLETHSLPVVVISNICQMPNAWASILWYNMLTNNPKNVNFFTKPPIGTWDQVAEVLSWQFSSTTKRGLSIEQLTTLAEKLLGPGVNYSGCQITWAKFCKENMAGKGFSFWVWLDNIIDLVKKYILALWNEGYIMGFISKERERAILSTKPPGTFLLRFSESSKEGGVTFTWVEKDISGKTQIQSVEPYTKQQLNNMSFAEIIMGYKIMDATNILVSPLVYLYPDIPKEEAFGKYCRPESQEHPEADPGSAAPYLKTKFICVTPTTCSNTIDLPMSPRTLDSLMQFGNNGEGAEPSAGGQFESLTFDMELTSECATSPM

Regarding `O=C(O)C(F)(OC(F)(F)C(F)(OC(F)(F)C(F)(OC(F)(F)C(F)(F)C(F)(F)F)C(F)(F)F)C(F)(F)F)C(F)(F)F` (stereo unspecified), the call in [1], in assay [2], in assay [3], in assay [4], in assay [5] and in [6] was inactive. In addition, the outcome in assay [7], in assay [8], in [9], in [10], in [11] and in assay [12] was inactive. The compound was classed as inactive in assay [13], in [14], in [15], in assay [16], in assay [17] and in assay [18]. Further, the outcome in [19] was inactive. Further, the AC50 (commonly the midpoint of the concentration-response curve, whichever way the signal moves) in assay [12] is 83.3 µM (active).

As for `C=C(C)C(=O)OCC(F)(F)C(F)(F)C(F)(F)F`, the outcome in [1], in assay [2], in assay [3], in assay [4], in assay [5] and in [6] was inactive. The call in [7], in [8], in assay [9], in assay [10], in [11] and in assay [12] was inactive. The compound was classed as inactive in assay [13], in assay [14], in assay [15], in assay [16], in [17] and in assay [18]. In addition, the compound was classed as inactive in assay [19].

Regarding `CCCCCC=O`, the outcome in [1], in assay [20], in assay [3], in [4], in [5] and in [6] was inactive. The compound was classed as inactive in assay [7], in assay [8], in [9], in [10], in [11] and in assay [12]. Besides, the compound was called inactive in assay [13], in assay [15], in assay [16], in assay [17], in assay [18] and in assay [19].

Turning to `CS(C)(=O)=O`, the outcome in [1], in assay [20], in assay [2], in [3], in assay [4] and in assay [5] was inactive. Besides, the compound was called inactive in assay [6], in [7], in assay [8], in assay [9], in assay [10] and in assay [11]. Moreover, the compound was classed as inactive in assay [13], in [14], in [15], in [16], in assay [17] and in assay [18]. In assay [19], the result was inactive.
